From PubChem BioAssay AID588726 (The Scripps Research Institute Molecular Screening Center, 2011) come the findings set out here.

Out of some 360,000 compounds screened, about 8,200 (2.3%) were called active. Only a selection was taken, and actives are over-represented in it overall. Values without a mark were called inactive. Rule as the data show it: active = inhibition above about 27%; inactive = the rest.

The target of this assay is Fructose-bisphosphate aldolase (Mycobacterium tuberculosis (strain ATCC 25618 / H37Rv)) (UniProt P9WQA3). Briefly: M. tuberculosis aldolase activity blockers – biochemical, fluorescence, strain H37Rv, primary screen (AID 588726).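 Also: 0% = vehicle and 100% = reference inhibitor.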 The conditions noted are these: purified M. tuberculosis FBA, fluorescence read-out, at 1 µM, stronger effect = higher value.
Chain of Fructose-bisphosphate aldolase (Mycobacterium tuberculosis (strain ATCC 25618 / H37Rv)) (P9WQA3 whole entry, looked up): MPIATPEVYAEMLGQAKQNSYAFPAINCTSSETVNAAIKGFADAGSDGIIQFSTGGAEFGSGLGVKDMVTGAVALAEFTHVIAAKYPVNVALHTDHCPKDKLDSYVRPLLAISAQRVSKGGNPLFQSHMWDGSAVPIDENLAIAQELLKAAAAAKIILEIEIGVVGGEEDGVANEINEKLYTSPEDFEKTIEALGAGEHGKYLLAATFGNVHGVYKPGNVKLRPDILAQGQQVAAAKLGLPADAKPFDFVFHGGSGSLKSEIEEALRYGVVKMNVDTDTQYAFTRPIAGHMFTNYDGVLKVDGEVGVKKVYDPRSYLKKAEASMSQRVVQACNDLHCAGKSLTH
As to `O=S(=O)(c1ccc(Cl)s1)N1CCC2(CC1)OCCO2`, the inhibition (in general, the drop in the measured response relative to a control, in per cent) is 0.69%.
As for `CC(=O)Nc1cccc(-c2ccnc3c2CC(C)(C(=O)NCc2ccccc2)O3)c1` (stereo not drawn), the inhibition is 1.41%.
`CS(=O)(=O)N(CC(O)Cn1c2ccccc2c2ccccc21)c1cccc2ccccc12` (stereo not drawn): the inhibition is -2.35%.
`C=CCNC(=O)c1ccc2c3n(nc2c1)-c1ccc(C)cc1CO3`: the inhibition is 46.8% (active).
Turning to `C=CCNC(=O)C1CC2c3ccccc3C1c1ccccc12` (stereo not drawn), the inhibition is -1.94%.
With `CCN(CCn1cccn1)C(=O)CC1C(=O)NCCN1Cc1cccc(OC)c1OC` (stereo not drawn), the inhibition was 0.01%.
Regarding `CCOC(=O)c1c(-c2ccccc2)oc2ccc(OCC(N)=O)cc12`, the inhibition was 72.7% (active).
For the compound `O=C(O)c1n[nH]nc1-c1ccccc1`, the inhibition was 113% (active).
Consider `Oc1ccc(C2Nc3cccc4cccc(c34)N2)cc1`, for which the inhibition is -2.34%.
On to `CC(=O)N1CCN(C(=O)c2cc(-c3ccc(Cl)s3)nc3ccccc23)CC1`, for which the inhibition was 83.4% (active).
Regarding `CCOCCCNC(=O)c1cn(CC(C)C)c(=O)c2c1c1ccccc1n2C`, the inhibition was 25.3%.
In the case of `Cc1cc(C(=O)OCC(=O)Nc2nnc(C(C)C)s2)c2ccccc2n1` it was 1.64%; in that of `CS(=O)(=O)Nc1ccc(C(=O)N2CCCC2)cc1`, 4.14%.
With `COc1ccc(-c2cc(=O)oc3cc(OCC(=O)N[C@@H](Cc4c[nH]c5ccccc45)C(=O)O)ccc23)cc1`, the inhibition was 6.63%.
As to `O=C(NCc1cccnc1)c1cc(C2CCCN(C(=O)C3CCCCC3)C2)on1` (stereo not drawn), the inhibition is 1.09%.
Turning to `COc1ccc(C=C(C#N)C#N)c(CSc2ccccn2)c1`, the inhibition is 1.22%.
Take `CCN(CC)C(=O)Oc1ccc(NC(=O)N2CCOCC2)cc1`: the inhibition was -0.07%.
`O=C(Nc1ccccc1C(=O)O)c1ccc(N2C(=O)C3CC=CCC3C2=O)cc1` (stereo not drawn): the inhibition was -1.48%.
As to `COc1ccc(C2=NN(c3ccccc3)C(c3cccs3)C2)cc1` (stereo not drawn), the inhibition is 113% (active).
With `CCCC(C(=O)NCc1ccco1)N(C(=O)CNS(=O)(=O)c1ccccc1)C1CCCC1` (stereo not drawn), the inhibition was 0.18%.
Take `Cc1cc(=O)oc2c(C)c(OCC(=O)N3CCN(Cc4ccc5c(c4)OCO5)CC3)ccc12`: the inhibition was 20.6%.
For `COc1ccc(C2CC(c3ccc(Cl)cc3Cl)Nc3nc(N)nn32)cc1OC` (stereo not drawn), the inhibition is 0.41%.
On to `CCOC(=O)NN1C(=O)c2ccccc2NC1c1cccc(O)c1` (stereo not drawn), for which the inhibition is 31.7% (active).
Regarding `CCNC(=O)c1cccc(NC(=O)C2CC(=O)N(CCc3ccccc3)C2)c1` (stereo not drawn), the inhibition was 3.18%.
Regarding `CCOC(=O)C1CCN(C(=O)C2CCCN(S(=O)(=O)c3ccc(OC)c(Cl)c3)C2)CC1` (stereo not drawn), the inhibition was 13.8%.
With `CC(=O)Nc1ccc(S(=O)(=O)Nc2cc(C)cn(Cc3ccc(C)cc3)c2=O)cc1`, the inhibition is -0.45%.
In the case of `O=C(CSc1nc2c(cnn2-c2ccc(F)cc2)c(=O)[nH]1)N1CCCCCC1`, the inhibition was 2.6%.
On to `COc1cc2c(cc1OC)C(Nc1ccc(S(N)(=O)=O)cc1)=NC(C)(C)C2`, for which the inhibition was 0.94%.
Take `COc1ccc(/C=C/C(=O)NC(=S)NN2CCCCC2c2cccnc2)cc1` (stereo not drawn): the inhibition is 1.24%.
For `CCC(Cc1ccccc1)NC(=O)C1CCCCC1` (stereo not drawn), the inhibition is -3.87%.
In the case of `CCOC(=O)C1CCN(C(=O)/C=C/c2cc(OC)c(OC)c(OC)c2)CC1` it was 6.09%; in that of `COc1cccc(C(=O)Nc2ccc3nc4n(c(=O)c3c2)CCCCC4)c1`, 0.68%.
As for `COc1ccc(-c2cc(C(=O)N(C)Cc3ccccc3)c3ccccc3n2)cc1`, the inhibition was 69.9% (active).
As for `CSCCC(Nc1ccc(S(=O)(=O)N2CCOCC2)cc1[N+](=O)[O-])C(=O)OCC(=O)N(C(C)C)C(C)C` (stereo not drawn), the inhibition is -2.32%.
In the case of `CCN(c1ccccc1)S(=O)(=O)c1ccc(NC(=O)C(C)(C)C)cc1`, the inhibition was 0.11%.
In the case of `CCC(C)(C)C1CCC(=NNC(=O)c2ccc(Br)o2)CC1` (stereo not drawn), the inhibition was -1.67%.
Take `Nc1nc2n(n1)C(c1ccco1)CC(c1ccc(Cl)c(Cl)c1)N2` (stereo not drawn): the inhibition is 30.1% (active).
With `CC(C)(C)c1cc2cccnc2n1Cc1cccc(F)c1`, the inhibition was 3.01%.
`Cc1cc(=O)oc(C)c1C(=O)NC1CC(C)(C)NC(C)(C)C1`: the inhibition was 0.07%.
Turning to `COc1ccc(-c2csc3ncnc(Oc4ccc5c(C)cc(=O)oc5c4)c23)cc1`, the inhibition was 2.35%.
As to `O=S(=O)(/C=C/c1ccccc1)NCCc1ccccn1`, the inhibition is 1.96%.
As for `CCOC(=O)N1CCN(Cc2nc3cc(NC(=O)CC)ccc3n2CC)CC1`, the inhibition was 0.91%.
In the case of `Cc1ccc(S(=O)(=O)Nc2ccc(F)c(S(=O)(=O)N3CCOCC3)c2)cc1` it was -0.06%.
With `CC1C2Cn3c(nc4ccccc43)C1N(C)O2` (stereo not drawn), the inhibition is -1.64%.
Regarding `Nn1c(SCC(=O)Nc2nccs2)nncc1=O`, the inhibition is -1.98%.
In the case of `Cc1cc(C)c2c(NC(=O)C3CC3)nn(C)c2n1`, the inhibition was 46.1% (active).
As for `COc1cccc(NC(=O)CN(C)C(C)C(=O)Nc2ccc(C#N)cc2)c1` (stereo not drawn), the inhibition was 1.24%.
`Cc1nc(SC(C)C)[nH]c(=O)c1Cc1ccccc1`: the inhibition is 0.91%.
In the case of `CCN1CCN(C(=O)CN(C)S(=O)(=O)c2ccc(OC)cc2)CC1` it was -1.71%; in that of `COc1cc(Cn2c3ccc(NC(=O)CC(C)c4ccccc4)cc3c(=O)n2C)ccc1F` (stereo not drawn), 146% (active); in that of `O=C(OCC(=O)N(CCc1ccccc1)Cc1ccccc1)c1ccccc1[N+](=O)[O-]`, -2.21%.
For `CN(C(=O)COc1nnc(-c2cccs2)c(-c2cccs2)n1)c1ccccc1`, the inhibition was 3.91%.
In the case of `Cc1ccsc1C(=O)N[C@@H](C)c1nnc2ccccn12`, the inhibition is 51.8% (active).
The value for `Cc1nn(-c2ncccn2)c2c1C(=O)CC(C)(C)C2Br` (stereo not drawn) was 4.4%.
Consider `O=C1/C(=C/c2coc3ccc(O)cc3c2=O)SC(=S)N1c1ccccc1`, for which the inhibition was -0.97%.
Regarding `CCCc1cc(=O)[nH]c(SCC(=O)Nc2ccc(S(=O)(=O)N3CCCC3)cc2)n1`, the inhibition is 1.25%.
For `COCC(=O)N(C)[C@H]1C[C@H]2c3cc(Oc4ccccc4C)ccc3CCN2C(=O)[C@H]1[C@H](C)O`, the inhibition is 0.95%.
The value for `COC(=O)C1=C(C)N(Cc2ccccc2)C(=NCCCOC(C)C)N[C@H]1c1ccccc1` was -0.81%; that for `COc1cccc2[nH]c(C(=O)NCCc3ccccc3)cc12` was 33.2% (active); that for `C=CCn1c(COc2ccc(F)cc2)nnc1SCC(=O)Nc1cccc(S(N)(=O)=O)c1` was 0.32%.
`CCOC(=O)COc1ccc(Cl)cc1C1NC(=O)NC(C)=C1C(C)=O` (stereo not drawn): the inhibition was 0.97%.
Turning to `Cc1cccn2c(=O)c3cc(C(=O)NCCN4CCOCC4)c(=N)n(Cc4cccnc4)c3nc12`, the inhibition is 131% (active).
For `CCOC(=O)Cc1cc(=O)[nH]c(=O)[nH]1`, the inhibition was 1.01%.
As to `CCC(=O)Nc1ccc(-c2ccc(N3CCCCC3)nn2)cc1`, the inhibition was 4.9%.
For the compound `O=C(Cn1cnc([N+](=O)[O-])n1)NCCc1ccccc1`, the inhibition was 0.01%.
For `CCN(C(=O)COC(=O)C1CCN(S(=O)(=O)c2ccc(C)c(C)c2)CC1)C1CCS(=O)(=O)C1` (stereo not drawn), the inhibition was 4.31%.
As to `c1ccc(CSc2ncnc3c2sc2nc(N4CCOCC4)c4c(c23)CCCC4)cc1`, the inhibition was 3.1%.
For `O=c1cc(-c2ccccc2)[nH]c2cc(F)ccc12`, the inhibition is 5.51%.
Consider `Cc1ccc(NC(=O)CN2CCc3ccccc3C2)cc1C`, for which the inhibition is 0.22%.
On to `CCCCc1cc(=O)oc2cc(C)cc(OCc3nn[nH]n3)c12`, for which the inhibition was 183% (active).
For `COc1ccc(C(=O)NCC2CCCN2S(=O)(=O)c2cccs2)cc1OC` (stereo not drawn), the inhibition was 2.94%.
As to `CCOC(=O)N1CCN(C(=O)c2ccc3c(c2)N(Cc2ccc(C)cc2)CCS3)CC1`, the inhibition is 7.61%.
Regarding `COC(=O)c1ccc([C@@H](O)[C@H](C)C(=O)CC(=O)OC(C)(C)C)cc1`, the inhibition was 0.55%.
Consider `CC(C)(C)OC(=O)NNc1c2ccccc2nc2ccccc12`, for which the inhibition was 74.1% (active).
The value for `Clc1ccc(CSc2nnc([C@@H]3CCCN3)o2)cc1` was 4.22%; that for `CCN(CC)CCC(c1ccc2c(c1)OCO2)c1c(OC)cc(OC)c2c(-c3ccccc3)cc(=O)oc12` (stereo not drawn) was 4.6%.
Regarding `COc1cccc(CNC(=O)C(=O)NCCC2CCCCN2S(=O)(=O)c2ccc(C)cc2)c1` (stereo not drawn), the inhibition was 1.18%.
On to `CC(C)(C)OC(=O)NC(Cc1ccccc1)C(=O)NC(CSC1CCCCO1)C(=O)NN` (stereo not drawn), for which the inhibition was -0.07%.
Regarding `CCOC(=O)c1c(-c2ccccc2)oc2cc(Br)c(O)c(C=O)c12`, the inhibition is -2.33%.
Consider `N#Cc1c(C(F)(F)F)cc(-c2cccs2)nc1N1CCCCC1`, for which the inhibition was 11%.
Take `CCCCNC(=O)c1onc(CSc2cccc(OC)c2)c1C(=O)O`: the inhibition was 1.62%.
Regarding `Fc1ccc(N2N=C(c3cccs3)CC2c2ccco2)c(F)c1` (stereo not drawn), the inhibition is 102% (active).
The value for `CCCCC(=O)Nc1ccc2c(c1)C(=O)NC2=O` was 42.1% (active); that for `CCCOc1ccc(-c2c(C(=O)N/N=C/c3ccco3)nnn2-c2nonc2N)cc1` was 4.8%; that for `CC(C)c1cc(NCc2ccccn2)n2c(nc3ccccc32)c1C#N` was 17.6%.
With `CCc1nc2c(OCCc3cccc(OC)c3)cccn2c1N(C)C(=O)c1ccc(C)cc1`, the inhibition is 1.14%.
`Cc1ccc(OCC(=O)Nc2ccccc2Sc2ccc(Cl)cc2)c([N+](=O)[O-])n1`: the inhibition was -0.96%.
In the case of `C=CCC1(C(=O)N(C)Cc2ccccc2)CCN(C(=O)OC(C)(C)C)CC1` it was -0.41%.
As to `CCOC(=O)c1[nH]c2ccc(C)cc2c1N=C(C)N(C)C`, the inhibition is 1.43%.
`COc1ccc(CCNC(=O)C(=O)Nc2ccc3nc4n(c(=O)c3c2)CCCCC4)cc1OC`: the inhibition is -5.38%.
As to `CCOC(=O)C1CCN(Cc2c(C(=O)N3CCOCC3)nc3c(C)cccn23)CC1`, the inhibition is 8.49%.
In the case of `Cc1nc(SCC(=O)N2CCc3ccccc3C2)c2c(C)c(C)sc2n1`, the inhibition is 0.74%.
The value for `CCOC(=O)c1c(N)n(CCN2CCOCC2)c2nc3ccccc3nc12` was 113% (active); that for `Cc1ccc(Br)c(NS(=O)(=O)c2cccc(C(=O)N3CCNC(=O)C3)c2)c1` was -3.11%; that for `Cc1ccc2c(CN3CCN(S(=O)(=O)c4ccccc4C(F)(F)F)CC3)cc(=O)oc2c1` was 2.71%.
`COc1ccccc1C(=O)Nc1cccc(C(=O)N2CCOCC2)c1`: the inhibition was 3.07%.
Regarding `CN(C)c1ccc(/C=N/NC(=O)c2ccc(Cn3cc(Br)cn3)o2)cc1`, the inhibition is 0.83%.
On to `OC[C@@H]1CN(Cc2ccc3c(c2)OCO3)C[C@H](n2cnc3c(NCc4ccco4)ncnc32)O1`, for which the inhibition is 0.71%.
